Compound activity as filed in PubChem.
Compounds with a hit are over-represented: about 2.1% of the library has one in this group of screens.
U2OS ROS induce = cancer cell ROS induction | U2OS ROS induction, H2DCF-DA fluorescence | ROS induction (% of piperlongumine), % at 10 µM | 2% of 46,000 active; in the data active means ROS induction above about 79%, passing the limit was not always enough;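 further: 0% = DMSO vehicle median and 100% = reference compound median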
YB-1 expr inh = YB-1 expression inhibition | U2OS, qRT-PCR YB-1 vs CDIP delta delta Cp, 16 h; active compounds read high; zero = DMSO, each unit about twofold | delta delta Cp (YB-1 minus CDIP) (test concentration not listed) | 0.37% of 30,000 active;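 active means delta delta Cp rounded down to an integer at or above 3, about 3 SD of DMSO wells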;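 further: higher means less YB-1 transcript or more CDIP transcript relative to DMSO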
Numbers without * were called inactive; x = no result shown.

SMILES | U2OS ROS induce | YB-1 expr inh
C[C@@H]1CN([C@@H](C)CO)C(=O)c2cc(NC(=O)NC3CCCCC3)ccc2O[C@H]1CN(C)Cc1ccc(Oc2ccccc2)cc1 | 50 | -0.13
COC(=O)c1cc(C)cc(OC)c1C1C(=O)C(=O)c2c(O)cccc2C1=O (centres undefined) | -4 | -0.071
O=C(CCCCC(=O)N/N=C/c1c(F)c(F)c(F)c(F)c1F)NO | 145* | 0.64
C[C@@H]1CCCCO[C@H](CN(C)C(=O)CCCN(C)C)[C@@H](C)CN([C@H](C)CO)C(=O)c2cc(NC(=O)Nc3ccccc3)ccc2O1 | 22 | -0.42
COc1ccc(-c2cc(=O)c3c(O)cc(O)cc3o2)cc1 | 39 | -0.1
C[C@@H]1CN([C@@H](C)CO)C(=O)c2cc(NC(=O)Cc3cn(C)c4ccccc34)ccc2O[C@H]1CN(C)Cc1ccc(Oc2ccccc2)cc1 | 32 | 0.35
C[C@H]1CN([C@@H](C)CO)C(=O)c2cccc(NC(=O)Nc3ccccc3)c2O[C@@H]1CN(C)Cc1ccc(Oc2ccccc2)cc1 | 26 | -0.34
O=C1O[C@H](c2ccccc2)[C@H](c2ccccc2)N2[C@H]1[C@@H](C(=O)O)[C@]1(C(=O)Nc3ccccc31)[C@H]2c1ccccc1OCCO | 13 | 0.29
C[C@H](CO)N1C[C@H](C)[C@H](CN(C)C(=O)Nc2ccc(C(C)(C)C)cc2)OCc2cn(nn2)CCCC1=O | 3 | 0.26
COC(=O)/C=C/S(=O)(=O)c1ccc(NC(C)=O)cc1 | 121* | -0.39
C[C@H](CO)N1C[C@H](C)[C@H](CN(C)C(=O)Nc2ccc(C(F)(F)F)cc2)Oc2ccc(NC(=O)Nc3ccc(F)cc3)cc2C1=O | 96* | 0.012
Cc1ccc2nc(-c3ccncc3)cc(-c3ccccc3)c2c1 | 88* | x
C[C@@H]1CN([C@@H](C)CO)C(=O)Cc2cc(NC(=O)CCC(F)(F)F)ccc2O[C@@H]1CN(C)Cc1ccc(Cl)c(Cl)c1 | 35 | 0.43
C=CCNC(=O)[C@H]1[C@@H]2C(=O)O[C@@H](c3ccccc3)[C@@H](c3ccccc3)N2[C@@H](c2ccc(OCCO)cc2)[C@]12C(=O)N(C(=O)OCCOC)c1ccc(C#CC3=CCCCC3)cc12 | 122* | 0.0068
Cc1nc(SCC(=O)n2c3c(c4ccccc42)CCCC3)n[nH]1 | -25 | x
COc1ccc(/C=C/C(=O)O[C@@H]2[C@@H](O)[C@H](C)O[C@@H](O[C@H]3[C@@H]4C=CO[C@@H](O[C@H]5O[C@@H](CO)[C@H](O)[C@@H](O)[C@@H]5O)[C@@H]4[C@@]4(CO)O[C@@H]34)[C@@H]2OC(C)=O)cc1 | -4 | -0.16
O=C(O)CCCC(=O)c1ccccc1 | 4 | x
C=CCNC(=O)[C@@H]1[C@H]2C(=O)O[C@H](c3ccccc3)[C@H](c3ccccc3)N2[C@H](c2ccc(O)cc2)[C@@]12C(=O)Nc1ccc(C#CC3(O)CCCCCC3)cc12 | 4 | -0.29
Cc1noc(C)c1S(=O)(=O)Nc1ccc2c(c1)C(=O)N([C@H](C)CO)C[C@H](C)[C@@H](CN(C)C(=O)c1ccccc1)OCCCC[C@@H](C)O2 | -6 | -0.28
C=CCNC(=O)[C@@H]1[C@H]2C(=O)O[C@H](c3ccccc3)[C@H](c3ccccc3)N2[C@H](c2ccccc2OCCO)[C@@]12C(=O)N(C(=O)OCCOC)c1ccc(C#CCCO)cc12 | 37 | -0.21
COCCOC(=O)N1C(=O)[C@@]2(c3ccccc31)[C@H](c1ccccc1OCCO)N1[C@H](c3ccccc3)[C@H](c3ccccc3)OC(=O)[C@H]1[C@@H]2C(=O)N1CCCCCCC1 | 103* | -0.31
S=C(Nc1ccccc1)N1CCN(c2ccc3nnc(-c4ccccc4)n3n2)CC1 | 240* | x
CN(CC(=O)Nc1ccccc1C(N)=O)S(=O)(=O)c1cc(Cl)ccc1Cl | -10 | x
COc1ccc(CN(C)C[C@H]2Oc3ccc(NC(=O)CCN4CCOCC4)cc3CC(=O)N([C@@H](C)CO)C[C@@H]2C)cc1 | 14 | 0.081
C[C@H](CO)N1C[C@H](C)[C@H](CN(C)CC2CCCCC2)Oc2c(NC(=O)Nc3ccccc3)cccc2C1=O | -10 | 3.1*
SMILES | U2OS ROS induce | YB-1 expr inh
C[C@H](CO)N1C[C@H](C)[C@H](CN(C)C(=O)Nc2cccc3ccccc23)Oc2ncc(-c3ccc(F)cc3)cc2C1=O | 3 | 0.34
O=C(c1[nH]c2ccccc2c1Sc1ccc(Cl)cc1)N1CCCC1 | -7 | x
Clc1ccccc1/C=C/C=Nc1ccc(N2CCOCC2)cc1 | 128* | 0.031
O=C(O)CCC(=O)c1ccc2c(c1)OCCCO2 | 10 | 0.09
O=c1oc2ccccc2cc1-c1cn2c(n1)sc1ccccc12 | -3 | x
COc1ccc(S(=O)(=O)Nc2cccc3c2O[C@H](CN(C)Cc2ccc(Oc4ccccc4)cc2)[C@@H](C)CN([C@H](C)CO)C3=O)cc1 | 96* | -0.24
C=C1C(=O)O[C@H]2C3=C(C)CCC[C@]3(C)C(=O)C[C@@H]12 | 84* | -0.036
N#Cc1c(-c2ccccc2)cc(-c2ccccc2)nc1SCC(O)CS(=O)Cc1ccccc1 (centres undefined) | 144* | x
Cc1ccnc(SCC(=O)N2CCc3ccccc3C2)n1 | -4 | x
C[C@H](CO)N1C[C@H](C)[C@H](CN(C)S(=O)(=O)c2ccccc2)Oc2ncc(-c3cc4ccccc4o3)cc2C1=O | 15 | -0.24
CCOc1cc(/C=C2\SC(=O)N(Cc3ccc(F)cc3)C2=O)ccc1O | 10 | x
COCCOC(=O)N1C(=O)[C@@]2(c3cc(C#CC4(O)CCCCCC4)ccc31)[C@H](C(=O)N1CCN(c3ncccn3)CC1)[C@H]1C(=O)O[C@H](c3ccccc3)[C@H](c3ccccc3)N1[C@@H]2c1ccccc1OCCO | 84* | 0.036
C[C@H]1CN([C@@H](C)CO)C(=O)c2cc(NC(=O)Nc3cccc4ccccc34)ccc2O[C@@H]1CN(C)C(=O)Nc1ccc(C(F)(F)F)cc1 | 80* | -0.15
C[C@H](CO)N1C[C@H](C)[C@H](CN(C)Cc2cccc(C(F)(F)F)c2)Oc2ncc(-c3cc4ccccc4o3)cc2C1=O | 248* | 0.21
Cc1ccc(S(=O)(=O)N(C)C[C@H]2Oc3c(NS(=O)(=O)c4ccc(F)cc4)cccc3C(=O)N([C@H](C)CO)C[C@H]2C)cc1 | -2 | -0.059
O=C1c2ccccc2NC(c2ccccc2)N1NS(=O)(=O)c1ccccc1 (centres undefined) | -9 | x
Cn1c(=O)c(-c2noc(-c3ccccc3)n2)cn(-c2ccccc2)c1=O | -4 | x
C[C@@H]1CN([C@@H](C)CO)C(=O)c2cc(NS(C)(=O)=O)ccc2O[C@@H]1CN(C)S(=O)(=O)c1ccc(F)cc1 | 5 | 0.09
O=C(Nc1cccc(Cl)c1)OC1CCCCc2cccnc21 (centres undefined) | 6 | x
